Results with a measured potency or affinity are listed apart. Active and inactive are the calls of the source.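 How the source made its calls: active means signal drop whose fitted half-maximal potency is at most twice the top valid dose tested; inconclusive means flat curve inhibiting 30 to 70 percent, or a poor fit; inactive means the rest.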
Target: Endoplasmic reticulum aminopeptidase 2 (Homo sapiens) (UniProt Q6P179)
Experiment: inhibition of ERAP2 arginine-AMC cleavage – biochemical, fluorescence plate reader, cherry-picked, set 2, selectivity assay for selective ERAP1 modulator project, dose response (AID 743320)
Settings: recombinant ERAP2, Arg-AMC fluorescence, 1 h; series mostly up to 11 µM

Sequence of Endoplasmic reticulum aminopeptidase 2 (Homo sapiens) (Q6P179 whole entry, looked up): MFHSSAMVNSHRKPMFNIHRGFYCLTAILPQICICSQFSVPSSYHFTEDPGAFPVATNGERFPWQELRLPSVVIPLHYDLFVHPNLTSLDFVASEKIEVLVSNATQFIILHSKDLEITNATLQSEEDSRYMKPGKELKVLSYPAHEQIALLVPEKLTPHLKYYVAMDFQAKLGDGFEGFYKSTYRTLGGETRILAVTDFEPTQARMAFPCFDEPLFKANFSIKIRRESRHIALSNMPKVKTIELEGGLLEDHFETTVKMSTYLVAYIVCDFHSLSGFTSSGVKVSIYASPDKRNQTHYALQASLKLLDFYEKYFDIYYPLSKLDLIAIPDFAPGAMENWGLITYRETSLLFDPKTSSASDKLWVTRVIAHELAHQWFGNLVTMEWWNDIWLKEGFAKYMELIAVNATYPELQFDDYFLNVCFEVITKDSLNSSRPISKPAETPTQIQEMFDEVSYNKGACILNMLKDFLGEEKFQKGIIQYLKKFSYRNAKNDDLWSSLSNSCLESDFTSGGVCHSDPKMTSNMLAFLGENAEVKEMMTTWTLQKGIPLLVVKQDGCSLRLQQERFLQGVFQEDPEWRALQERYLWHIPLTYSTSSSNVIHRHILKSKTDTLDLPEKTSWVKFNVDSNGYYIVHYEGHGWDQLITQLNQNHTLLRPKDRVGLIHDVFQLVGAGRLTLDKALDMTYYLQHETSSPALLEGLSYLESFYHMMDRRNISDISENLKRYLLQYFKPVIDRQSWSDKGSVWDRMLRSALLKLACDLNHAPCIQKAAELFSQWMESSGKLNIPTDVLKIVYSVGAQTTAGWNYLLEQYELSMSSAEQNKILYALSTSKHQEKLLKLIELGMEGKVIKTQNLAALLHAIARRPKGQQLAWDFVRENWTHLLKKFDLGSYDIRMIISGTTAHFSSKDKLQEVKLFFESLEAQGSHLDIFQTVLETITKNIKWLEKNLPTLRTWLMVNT

| SMILES | outcome |
| --- | --- |
| C[C@H]1CN([C@@H](C)CO)C(=O)c2cccc(NC(=O)Nc3ccc(C(F)(F)F)cc3)c2O[C@@H]1CN(C)CC1CC1 | inactive |
| O=C(O)c1ccccc1NS(=O)(=O)c1cccc(-n2sc3ccccc3c2=O)c1 | inactive |
| CO[C@@H]1CN(C)C(=O)c2ccc(NC(=O)Nc3cccc(Cl)c3)cc2OC[C@@H](C)NC[C@H]1C | inactive |
| C[C@H]1CN([C@@H](C)CO)C(=O)c2cccc(NC(=O)Nc3ccc(C(F)(F)F)cc3)c2O[C@@H]1CN(C)C | inactive |
| C[C@@H]1CCCCO[C@@H](CN(C)Cc2ccc3c(c2)OCO3)[C@@H](C)CN([C@H](C)CO)C(=O)c2cc(NS(=O)(=O)c3cccs3)ccc2O1 | inactive |
| CCCNC(=O)C[C@@H]1CC[C@@H]2[C@H](COC[C@H](O)CN2C(=O)Nc2cccc(Cl)c2)O1 | inactive |
| COc1ccc(NC(=O)Nc2ccc3c(c2)C(=O)N([C@H](C)CO)C[C@@H](C)[C@H](CN(C)Cc2ccc(C(=O)O)cc2)OCCCC[C@@H](C)O3)cc1 | inactive |
| CCCN(C)C[C@@H]1OCCCC[C@H](C)Oc2ccc(NC(=O)Nc3ccc(F)cc3)cc2C(=O)N([C@H](C)CO)C[C@@H]1C | inactive |
| CCCN(C)C[C@@H]1OCCCC[C@@H](C)Oc2ccc(NS(=O)(=O)c3ccc(F)cc3)cc2C(=O)N([C@H](C)CO)C[C@@H]1C | inactive |
| C[C@H]1CN([C@@H](C)CO)C(=O)c2cccc(NC(=O)Nc3ccc(F)cc3)c2O[C@@H]1CN(C)C(=O)Nc1ccc2c(c1)OCO2 | inactive |
| COc1ccc(CN(C)C[C@@H]2OCCCC[C@H](C)Oc3ccc(NS(=O)(=O)c4cccs4)cc3C(=O)N([C@H](C)CO)C[C@@H]2C)cc1 | inactive |
| Cc1ccc(S(=O)(=O)Nc2ccc3c(c2)C(=O)N([C@@H](C)CO)C[C@H](C)[C@H](CN(C)C)OCCCC[C@@H](C)O3)cc1 | inactive |
| O=C(C[C@H]1CC[C@H]2[C@@H](COC[C@@H](O)CN2C(=O)Nc2cccc(Cl)c2)O1)N1CCCCC1 | inactive |
| C[C@@H]1CCCCO[C@@H](CN(C)CC2CC2)[C@@H](C)CN([C@H](C)CO)C(=O)c2cc(NS(=O)(=O)c3ccc(Cl)cc3)ccc2O1 | inactive |
| C[C@@H]1CCCCO[C@@H](CN(C)C)[C@@H](C)CN([C@@H](C)CO)C(=O)c2cc(NS(=O)(=O)c3ccc(F)cc3)ccc2O1 | inactive |
| CCn1cc(CN2CCCC(C(=O)Nc3ccc(-c4nc5ccccc5[nH]4)cc3)C2)c(C)n1 (centres undefined) | inactive |
| COc1ccc2c3c([nH]c2c1)[C@H](CO)N(Cc1cc(F)ccc1F)CC31CN(C)C1 | inactive |
| CCCN(C)C[C@@H]1OCCCC[C@@H](C)Oc2ccc(NS(=O)(=O)c3c(C)noc3C)cc2C(=O)N([C@H](C)CO)C[C@@H]1C | inactive |
| COc1ccc(CN(C)C[C@@H]2OCCCC[C@@H](C)Oc3ccc(NS(=O)(=O)c4cccs4)cc3C(=O)N([C@@H](C)CO)C[C@H]2C)cc1 | inactive |
| C[C@@H]1CCCCO[C@@H](CN(C)C)[C@H](C)CN([C@@H](C)CO)C(=O)c2cc(NC(=O)Nc3ccc(C(F)(F)F)cc3)ccc2O1 | inactive |
| COc1ccc(NC(=O)Nc2ccc3c(c2)C(=O)N([C@@H](C)CO)C[C@@H](C)[C@H](CN(C)Cc2ccc(C(=O)O)cc2)OCCCC[C@H](C)O3)cc1 | inactive |
| COC(=O)[C@H]1[C@H](CO)[C@H]2Cn3c(ccc(-c4ccncc4)c3=O)[C@H]2N1Cc1ccccc1F | inactive |
| Cc1noc(C)c1S(=O)(=O)N(C)C[C@@H]1OCCCC[C@@H](C)Oc2ccc(NS(=O)(=O)c3cccs3)cc2C(=O)N([C@@H](C)CO)C[C@@H]1C | inactive |
| O=C(O)c1cccc(NC(=O)c2ccccc2NC(=O)c2cccc([N+](=O)[O-])c2)c1 | inactive |
| C[C@@H]1CCCCO[C@H](CN(C)Cc2ccccc2)[C@H](C)CN([C@H](C)CO)C(=O)c2cc(NS(=O)(=O)c3ccccc3)ccc2O1 | inactive |
| COCCCn1c(C(=O)N2CCOCC2)cc2c(=O)n3ccccc3nc21 | inactive |
| CCCCc1cc(=O)oc2cc(O)ccc12 | inactive |
| CCCNC(=O)C[C@H]1CC[C@@H]2[C@H](COC[C@H](O)CN2C(=O)Nc2cccc(Cl)c2)O1 | inactive |
| COc1ccc(CN(C)C[C@@H]2OCCCC[C@H](C)Oc3ccc(NS(=O)(=O)c4cccs4)cc3C(=O)N([C@@H](C)CO)C[C@@H]2C)cc1 | inactive |

From PubChem BioAssay AID743320 (Broad Institute, 2014)
